BoNT-A LC inh2: BoNT A light chain protease inhibition. 0.17% of 360,000 active. multiplex microsphere protease substrate cleavage, flow cytometry. inhibition, % at 10 µM; note: plate controls were buffer without enzyme for full effect and enzyme alone for no effect
BoNT F protease: blocks Botulinum neurotoxin F light chain protease; Multiplex microsphere protease cleavage assay, flow cytometry; inhibition, % at 10 µM; 0.22% of 360,000 active; in the data active = inhibition above about 35%, passing the limit was not always enough; inconclusive = no clear call, values can overlap the other calls; note: plate controls were buffer without enzyme for full effect and enzyme alone for no effect
Anthrax LF prot: blocks Bacillus anthracis lethal factor protease. 0.12% of 360,000 active. multiplex microsphere protease cleavage assay, LF. AID 588501. inhibition, % at 10 µM. P15917; note: plate controls were buffer without enzyme for full effect and enzyme alone for no effect
Autofluor counter: counter-screen for toxin protease inhibitors: compound fluorescence; compound autofluorescence counterscreen, microsphere flow cytometry; active compounds read high; fluorescence intensity (test concentration not listed); 3.1% of 360,000 active; AID 624483; in the data active = fluorescence intensity above about 16000; inconclusive = no clear call, values can overlap the other calls
* marks the source's active call; other numbers are inactive results. Only some compounds are listed: those with a hit (about 3.5% of all), similar ones and a draw of the others. Cut-off read from the data, not from the text of the source, unless noted: active = inhibition above about 30%; inconclusive = no clear call, values can overlap the other calls; inactive = below that.

C=C(C)Cn1c(C2CC(=O)N(Cc3ccccc3)C2)nc2ccccc21 (stereo not drawn) was read as BoNT-A LC inh2 0.5, BoNT F protease -4.1, Anthrax LF prot -3.5 and Autofluor counter 5104.
O=C(Nc1ccc2c(c1)OCO2)C1CC(c2cccc(Br)c2)=NO1 (stereo not drawn) was read as BoNT-A LC inh2 -6.5, BoNT F protease inconclusive, Anthrax LF prot 13.8 and Autofluor counter 4242.
`COc1cc2cc(CN(CCCO)S(=O)(=O)c3ccccc3Cl)c(=O)[nH]c2cc1OC` gave BoNT-A LC inh2 1.0, BoNT F protease -1.4, Anthrax LF prot -2.2 and Autofluor counter 10480.
`C=CCn1c(O)c(N=NC(=S)Nc2ccccc2F)c2ccccc21` gave BoNT-A LC inh2 8.2, BoNT F protease -7.4, Anthrax LF prot -1.2 and Autofluor counter 4227.
`COc1ccc(N(CC(=O)NC2CCCC2)C(=O)Cn2nnc(-c3ccc(C)cc3)n2)cc1OC` gave BoNT-A LC inh2 -0.1, BoNT F protease -1.8, Anthrax LF prot -3.8 and Autofluor counter 16197*.
`Cc1cc(C(=O)N2CCN(c3ncccn3)CC2)c(C)o1` gave BoNT-A LC inh2 -3.5, BoNT F protease -3.4, Anthrax LF prot -0.8 and Autofluor counter 21168*.
`Cc1ccc(NC(=O)COc2ccc(S(=O)(=O)N3CCOCC3)cc2)cc1` gave BoNT-A LC inh2 0.8, BoNT F protease 2.7, Anthrax LF prot -2.0 and Autofluor counter 22684*.
Screening O=C1COc2ccc(S(=O)(=O)N3CCC(C(=O)NCc4ccc(F)cc4)CC3)cc2N1 returned BoNT-A LC inh2 16.9, BoNT F protease 21.5, Anthrax LF prot 5.1 and Autofluor counter 2439.
Screening O=C(Nc1ccccc1C(=O)O)c1cccc(NS(=O)(=O)c2ccc(Br)cc2)c1 returned BoNT-A LC inh2 0.3, BoNT F protease 6.1, Anthrax LF prot 6.4 and Autofluor counter 3689.
`COc1ccc(CNC(=O)C(c2cccs2)N(C(=O)c2csnn2)C2CC2)cc1` (stereo not drawn) gave BoNT-A LC inh2 -2.0, BoNT F protease -3.3, Anthrax LF prot -1.7 and Autofluor counter 24268*.
`COc1ccccc1N1CCN(c2cc(=O)n(-c3ccccc3Cl)c(=O)[nH]2)CC1` gave BoNT-A LC inh2 -5.1, BoNT F protease -7.4, Anthrax LF prot -4.3 and Autofluor counter 21673*.
Screening Cc1cc(/C=N/n2cnnc2)c(C)n1-c1ccc(C(=O)O)cc1 returned BoNT-A LC inh2 -1.7, BoNT F protease -2.3, Anthrax LF prot -1.7 and Autofluor counter 23182*.
For CC(C(=O)OCc1nnc(-c2ccccc2)o1)N1C(=O)C2CCCCC2C1=O (stereo not drawn) the results were BoNT-A LC inh2 0.3, BoNT F protease 1.5, Anthrax LF prot -2.6 and Autofluor counter 4388.
For CC(=O)N(C)c1ccc(NS(=O)(=O)Cc2ccccc2)cc1 the results were BoNT-A LC inh2 inconclusive, BoNT F protease 0.8, Anthrax LF prot -0.4 and Autofluor counter 22151*.
`COc1ccccc1CC1(C)C(=O)Nc2ccc(S(=O)(=O)NC3CCCCC3)cc21` (stereo not drawn) gave BoNT-A LC inh2 -0.1, BoNT F protease -6.0, Anthrax LF prot 1.7 and Autofluor counter 3052.
Cc1ccsc1/C=N/NC(=O)C1CC(=O)N(c2ccccc2)C1 (stereo not drawn) was read as BoNT-A LC inh2 -1.1, BoNT F protease -22.6, Anthrax LF prot 0.6 and Autofluor counter 2508.
Screening O=C(NCCCN1CCOCC1)C1COc2ccccc2O1 (stereo not drawn) returned BoNT-A LC inh2 -1.1, BoNT F protease -5.4, Anthrax LF prot -1.7 and Autofluor counter 16494*.
For Cc1cccc(OCC(=O)NNc2c3ccccc3nc3ccccc23)c1 the results were BoNT-A LC inh2 1.9, BoNT F protease 0.5, Anthrax LF prot -3.1 and Autofluor counter 21560*.
`CCOC(=O)[C@]12CCC=C1N(Cc1cccc3ccccc13)C(=O)[C@H](CC(=O)NCCc1ccccc1OC)C2` gave BoNT-A LC inh2 -0.9, BoNT F protease -5.7, Anthrax LF prot -14.7 and Autofluor counter 6676.
Screening COC(=O)c1ccccc1NC(=O)CSc1nccn1C returned BoNT-A LC inh2 -1.0, BoNT F protease -9.3, Anthrax LF prot -4.9 and Autofluor counter 3295.
COc1ccc(F)cc1S(=O)(=O)NCCCn1ccnc1 was read as BoNT-A LC inh2 -2.2, BoNT F protease -25.4, Anthrax LF prot 8.0 and Autofluor counter 3757.
For Cc1cc(=O)n2nc(N3CCC(C(=O)NCc4cccc(Br)c4)CC3)sc2n1 the results were BoNT-A LC inh2 6.7, BoNT F protease 6.8, Anthrax LF prot 4.6 and Autofluor counter 5942.
COc1cc(C(=O)NCCSc2ccc(F)cc2)cc(OC)c1OC was read as BoNT-A LC inh2 -0.4, BoNT F protease 3.2, Anthrax LF prot -13.2 and Autofluor counter 2953.
Screening O=C(CSCCc1ccccn1)Nc1ccc(Br)cn1 returned BoNT-A LC inh2 0.0, BoNT F protease -1.2, Anthrax LF prot 0.1 and Autofluor counter 23013*.

High-throughput results from PubChem BioAssay.
